Screening results deposited in PubChem by Broad Institute.
The list is not random: actives were taken first. Their share in the collection is about 2.3%.
mut p53 react: mutant p53 pathway reactivation. activation, % at 9.98 µM. SW480 PUMA-promoter luciferase. hit rate 1.5% among 28,000. AID 624151; in the data active = activation above about 52%; inconclusive = no clear call, values can overlap the other calls
ID4 binder: ID4 (human) binding; P47928; small molecule microarray, Flag-ID4 binding, fluorescence F/B; calls only; hit rate 1.2% among 31,000; AID 624137; call rule not given here;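 also: a binder raises fluorescence above local background on the spot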
Target sequence (P47928 whole entry, looked up): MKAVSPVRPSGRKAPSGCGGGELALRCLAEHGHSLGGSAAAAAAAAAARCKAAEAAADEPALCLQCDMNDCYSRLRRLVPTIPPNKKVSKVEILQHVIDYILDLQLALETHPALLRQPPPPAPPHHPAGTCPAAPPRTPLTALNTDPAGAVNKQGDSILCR
Starred values were filed as active, the others as inactive; i = inactive; ? = inconclusive; / = no result given; + = active, no number.

SMILES	mut p53 react	ID4 binder
CC(=O)Nc1ccccc1C(=O)OCc1cccc(C(=O)c2ccccc2)c1	94.2*	i
Cc1ccnc(SCC(=O)Nc2cccc(C(F)(F)F)c2)n1	-9.7	i
O=C(CCN1C(=O)c2ccccc2C1=O)Oc1c(-c2ccccc2)oc2ccccc2c1=O	53.9*	i
Cc1cccc(C)c1OCC(=O)Nc1ccccc1C#N	9.0	i
COCCSc1nnc(NC(=O)c2sc3ccccc3c2Cl)s1	67.0*	i
Cc1ccc(S(=O)(=O)N[C@@H]2CCCN(Cc3cccc(OCCO)c3)C2)cc1	/	i
CCOc1ccc(-c2nnc(SCC(=O)c3ccccc3N)n2C)cc1	67.4*	i
O=C(c1noc2c1CCCC2)N(C1CCCCC1)C1CCCCC1	1.3	i
C[C@@H]1CN([C@H](C)CO)C(=O)c2cc(NS(=O)(=O)c3ccccc3)ccc2O[C@@H](C)CCCCO[C@@H]1CN(C)C(=O)c1ccncc1	0.8	+
O=C(CSc1ncnc2sc(-c3ccccc3)cc12)NC1CCCCC1	-30.8	i
C[C@H](CO)N1C[C@H](C)[C@H](CN(C)S(=O)(=O)c2cccs2)OCCCC[C@H](C)Oc2ccc(NS(C)(=O)=O)cc2C1=O	-2.0	i
COc1ccc(S(=O)(=O)N(C)C[C@H]2Oc3ccc(NC(=O)CCCN(C)C)cc3C(=O)N([C@H](C)CO)C[C@@H]2C)cc1	-12.2	+
C[C@H]1CCCCO[C@@H](CN(C)C(=O)C2CCCCC2)[C@@H](C)CN([C@@H](C)CO)C(=O)c2cc(NC(=O)c3ccncc3)ccc2O1	0.4	i
Cc1cc(NC(=O)c2nn3c(C(F)(F)F)cc(-c4ccccc4)nc3c2Cl)n(-c2ccccc2)n1	-3.3	i
CNC(=O)c1cc2c(cn1)[nH]c1ccccc12	/	i
CC(=O)c1cccc(-n2c(CCC(=O)O)ccc2-c2ccc(C)cc2)c1	10.7	+
Cc1onc(-c2ccccc2)c1C(=O)N(CCC#N)CCC#N	5.9	i
O=C(CC1NCCNC1=O)Nc1ccc(Cl)cc1 (stereo unspecified)	-2.8	i
CS(=O)(=O)N(CC(=O)Nc1ccc(I)cc1)Cc1ccccc1	12.6	i
CCOC(=O)c1cccc(NC(=O)COc2ccc(Br)cc2)c1	2.1	i
COc1ccc(C)cc1S(=O)(=O)N1CCC(C(=O)Nc2cccc(SC)c2)CC1	0.8	i
C=C1c2c(Cl)ccc(O)c2C(=O)C2C(=O)[C@]3(O)C(=O)C(C(N)=O)C(=O)[C@@H](N(C)C)[C@@H]3[C@@H](O)C12 (stereo partly specified)	-16.8	i
CNC[C@@H]1Oc2ccc(NC(=O)Cc3ccccc3)cc2CC(=O)N([C@H](C)CO)C[C@@H]1C	8.2	i
Cc1noc(C)c1NC(=O)N(C)C[C@@H]1OCCCC[C@H](C)Oc2ccc(NS(=O)(=O)c3cn(C)cn3)cc2C(=O)N([C@@H](C)CO)C[C@H]1C	5.0	i
COc1ccc(-n2c(SCC(=O)c3ccc(Cl)cc3)nnc2-c2ccccc2)cc1	-4.1	i
SMILES	mut p53 react	ID4 binder
Cn1c(SCC(=O)Nc2ccc3c(c2)OCCO3)nnc1-c1cnccn1	5.8	i
Cc1cccc(NC(=O)c2cc(NC(=O)C3CCCCC3C(=O)O)ccc2N2CCCCC2)c1 (stereo unspecified)	-15.7	i
COc1ccc(S(=O)(=O)NCc2ccco2)cc1[N+](=O)[O-]	5.4	i
O=C(CSc1nnc(-c2ccco2)n1-c1ccccc1)c1ccc(F)cc1	-7.4	i
COc1cc(NC(=O)Cn2nc(C(F)(F)F)c(Cl)c2C)cc([N+](=O)[O-])c1	-22.9	i
N#Cc1ccc(Oc2ccc(C(=O)OCc3cccc(C(=O)c4ccccc4)c3)cc2)cc1C#N	8.1	i
Cc1ccc(NC(=O)COc2ccc(Br)cc2Cl)c([N+](=O)[O-])c1	81.9*	i
O=C(CN1C(=O)c2ccccc2C1=O)Nc1ccc(-c2nc3ccccc3o2)cc1	28.0	i
CN1N=C(c2coc3ccccc23)CC1(O)C(F)(F)F (stereo unspecified)	72.6*	i
C=C(C(=O)O)[C@H]1C=C2[C@@H](C)[C@@H](O)[C@H](O)C[C@]2(C)CC1	-7.8	/
Cc1cc(C(=O)NCc2ccco2)no1	-7.1	i
Cc1cc(C)nc(SCc2csc(N)n2)n1	9.3	+
Cc1cc(C)nc(Nc2n[nH]c(-c3cccnc3)n2)n1	73.7*	i
CNC[C@H]1Oc2ccc(NC(=O)Cc3cn(C)c4ccccc34)cc2CC(=O)N([C@@H](C)CO)C[C@H]1C	-9.3	+
O=C(NCc1ccco1)c1ccccc1NC(=O)C1CC(=O)N(c2ccc(Cl)cc2)C1 (stereo unspecified)	-8.6	i
O=C(CSc1nnc(-c2ccncc2)n1-c1ccccc1)Nc1ccc(Br)cc1C(F)(F)F	-6.6	i
O=C(O)C(O)Cc1c[nH]c2ccccc12 (stereo unspecified)	0.7	i
COC(=O)c1cc(OC)c(OC)cc1NC(=O)COc1ccc(Br)c(C)c1	-1.1	i
C[C@@H]1[C@H]2[C@H](OC3O[C@H](CO)[C@@H](O)[C@H](O)[C@H]3O)OC=C(C(=O)O)[C@H]2C[C@@H]1O (stereo partly specified)	/	i
Cc1ccc2c(CC(=O)Nc3cccc([N+](=O)[O-])c3)coc2c1C	69.0*	i
Cc1ccc(OCC(=O)Nc2ccc(C)cc2[N+](=O)[O-])c(C)c1	88.8*	i
O=C(Cn1cc(C(=O)c2ccccc2F)c2ccccc21)Nc1ccccc1	-2.8	i
Cc1ccc(-c2cc(C(=O)NCc3ccco3)no2)cc1	73.4*	i
Cc1cc([N+](=O)[O-])ccc1NC(=O)CSc1nnc(-c2ccccc2)o1	66.9*	i
Cc1ccc(N(C(C)C(=O)Nc2cc(Cl)cc(Cl)c2)S(C)(=O)=O)cc1C (stereo unspecified)	15.2	i
SMILES	mut p53 react	ID4 binder
Cc1ccc2oc(-c3cccc(NC(=O)COc4ccc(Br)cc4)c3C)nc2c1	43.8	i
Cc1ccc(-n2c(C)nnc2SCC(=O)Nc2cc(Cl)ccc2C)cc1	0.4	i
O=C(CSc1nc2ccccc2s1)NO	-15.1	i
Cc1c(NC(=O)COc2ccc(C(C)(C)C)cc2)cccc1C(=O)O	24.5	i
CCC(Oc1ccccc1)C(=O)Nc1cccc(NC(C)=O)c1 (stereo unspecified)	-7.0	i
Cc1ccccc1-c1nnc(SCC(=O)Nc2ccc3c(c2)OCCO3)n1C	-14.4	i
CC(Oc1ccccc1)C(=O)Nc1cccc(-c2nnc(-c3ccccc3)o2)c1 (stereo unspecified)	114.1*	i
C=CCOC(=O)[C@H]1[C@@H]2C(=O)O[C@@H](c3ccccc3)[C@@H](c3ccccc3)N2[C@@H](c2ccc(OCCOC(=O)[C@@H]3C[C@@H]4C(=O)N5CCC[C@H]5C(=O)N4[C@@H]3c3ccc(O)cc3)cc2)[C@]12C(=O)Nc1ccc(I)cc12	/	+
O=C(CN1C(=O)S/C(=C\C=C\c2ccccc2)C1=O)Nc1cccc(O)c1	59.2*	i
O=C(O)CCNC(=O)c1ccccc1	/	i
CCc1cccc(C)c1NC(=O)CN(C)S(=O)(=O)c1ccc(Cl)cc1	1.4	i
COc1ccc(-c2csc3ncn(CC(N)=O)c(=O)c23)cc1OC	11.9	i
Cc1ccc(S(=O)(=O)N(C)CC(=O)Nc2ccccc2Cl)cc1	3.7	i
O=S(=O)(N[C@@H]1CCCN(Cc2ccc(OCCO)cc2)C1)c1ccccc1	/	i
COc1ccc(OC(C)c2nc(-c3cccnc3)no2)cc1 (stereo unspecified)	-13.7	i
O=C(CSc1nc2ccccc2s1)Nc1ccc(N2CCOCC2)c(Cl)c1	0.2	i
Cc1ccc(NC(=O)CSc2nnc(-c3ccc(C(C)(C)C)cc3)o2)c(C)c1	-7.3	i
Cc1ccc(N(Cc2ccco2)C(=O)c2cccc(S(=O)(=O)N3CCOCC3)c2)cc1	-1.4	i
Cc1ccc(OCCCn2c(CO)nc3ccccc32)cc1	63.0*	i
